# Screening data deposited in PubChem BioAssay by several laboratories.
# An excerpt weighted towards active compounds, which were near 2% of everything screened.
# Gli-Sufu antag – Gli-Sufu pathway antagonists, primary screen, luciferase luminescence, Sufu-KO-LIGHT cells, uHTS; Sufu-KO-LIGHT fibroblasts, Gli luciferase reporter luminescence; inhibition, % at 5 µM; 0.74% of 340,000 active; AID 588413, 2011;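 active = inhibition above about 55%, limit read from the data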;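 also: 0% = DMSO-treated cells and 100% = wells with medium but no cells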
# 697 NFkB inh – inhibitors of PMA/ionomycin-induced NF-kB reporter, 697 cells, primary screen, B-cell NF-kB inhibitor project, cell-based, luminescence, uHTS; 697 B-cell NF-kB luciferase reporter, 16 h; inhibition, % at 4 µM; 0.33% of 330,000 active; in the data active = inhibition above about 35%
# Jurkat NFkB inh – inhibitors of induced NF-kB luciferase reporter, primary screen, TCR NF-kB activation inhibitor project, cell-based, luminescence, uHTS; Jurkat, PMA/ionomycin-induced NF-kB luciferase reporter; inhibition, % at 4 µM; 0.53% of 330,000 active; in the data active = inhibition above about 50%
# GalR3 antag – GalR3 antagonists in HEK293 cells, primary screen, cell-based, fluorescence readout; Galanin receptor type 3 (Homo sapiens), O60755; 0.44% of 360,000 active; AID 651719, 2012; HEK293 GalR3-CNG cAMP membrane potential fluorescence; galR3 body fused to GalR1 C-terminus; inhibition, % at 3 µM;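 active = inhibition above the screen-wide average plus 3 SD, cut at about 13% in these data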;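 also: forskolin and galanin both at EC90 stimulate the cells; cAMP rise reported by CNG channel membrane potential dye signal; 0% = forskolin plus galanin with DMSO and 100% = forskolin alone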
# Target sequence (O60755 1-299 limits assumed): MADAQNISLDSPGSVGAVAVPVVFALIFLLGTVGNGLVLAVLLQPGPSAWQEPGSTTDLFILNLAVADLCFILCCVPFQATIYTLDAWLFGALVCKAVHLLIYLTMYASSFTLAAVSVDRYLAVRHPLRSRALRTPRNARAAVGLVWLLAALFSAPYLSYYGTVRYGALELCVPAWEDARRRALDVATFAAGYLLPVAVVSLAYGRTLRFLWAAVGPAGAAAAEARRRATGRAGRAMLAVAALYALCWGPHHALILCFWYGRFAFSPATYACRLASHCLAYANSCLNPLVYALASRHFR
# NR2F2 inh – NR2F2 transcriptional activity inhibitors, primary screen, cell-based, luciferase reporter, HEK293T, luminescence; inhibition, % at 8.6 µM; 0.7% of 370,000 active; COUP transcription factor 2 (Homo sapiens), P24468; HEK293T NGFI-A luciferase reporter;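 active = inhibition above a per-plate cutoff, mean inhibition of test wells between control levels plus 3 SD, cut at about 38% in these data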;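 also: cells cotransfected with COUP-TFII expression vector driving the NGFI-A reporter; 0% = median of COUP-TF2 test wells and 100% = reporter-only cells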
# VP16 Luc counter – Gal4-VP16 luciferase reporter inhibitors, counter-screen for COUP-TFII antagonist project, cell-based, luminescence, HEK293; AID 687007, 2013; 25% of 2,500 active; shares compounds with NR2F2 inh; inhibition, % at 8.5 µM; in the data active = inhibition above about 13%
# NR2F2 inh conf – NR2F2 transcriptional activity inhibitors, confirmation, cell-based, luciferase reporter, HEK293, triplicate | AID 687008, 2013 | 45% of 2,500 active | HEK293 NGFI-A luciferase reporter, luminescence | inhibition, % at 8.5 µM | shares compounds with NR2F2 inh;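 active = mean inhibition over three repeats above a set limit taken from the earlier primary screen, cut at about 38% in these data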;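 also: 100% = cells given the luciferase reporter alone without the COUP-TF2 vector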
# * hit, by the source's call; nt = no result shown; ! = not confirmed by another sample.
SMILES,Gli-Sufu antag,697 NFkB inh,Jurkat NFkB inh,GalR3 antag,NR2F2 inh,VP16 Luc counter,NR2F2 inh conf
Cc1ccc(C(=O)N/N=C\c2ccc([N+](=O)[O-])s2)cn1,33,15,17,-1,40*,31*,20
CCOC(=O)[C@]12CCCC=C1N(Cc1ccc(OC)cc1)C(=O)[C@@H]2CC(=O)N1CCCCC1,nt,nt,nt,nt,23,nt,nt
C=CCNC(=O)CN(C(=O)c1ccncn1)c1cccc(Br)c1,nt,nt,nt,nt,-6,nt,nt
Cc1cc(N(CCO)CCO)nc(-n2nc(C)cc2C)n1,-1,7,-7,5,-8,nt,nt
COC(=O)[C@]12C[C@H](CC(=O)NCc3cccc(C(F)(F)F)c3)C(=O)N(Cc3ccc(Cl)cc3Cl)C1=C[C@H](C(C)C)O[C@@H]2C1CC1,nt,nt,nt,nt,12,nt,nt
Cc1cc(=O)n(-c2ccc(O)cc2)[nH]1,-1,21,-3,-3,42*,-5,-15
CCNC(=S)NNC(=O)CSc1nnc(SCc2cccc3ccccc23)s1,nt,nt,nt,nt,0,nt,nt
CN1C(=O)C2(C(C#N)=C(N)N(c3cc(Cl)cc(Cl)c3)C3=C2C(=O)CCC3)c2ccccc21 (stereo not given),8,27,3,-4,43*,-16,26
COc1ccc(NC(=O)c2ccc(CN3CCN(c4ccccc4)CC3)cc2)cc1,13,-2,48,6,48*,0,13
O=C(Nc1nc(-c2ccc(F)cc2)cs1)C1CCN(C(=O)c2ccc(F)cc2)CC1,41,-34,36,-8,58*,4,46*
Cc1cccn2cc(-c3ccccc3)nc12,-94,-118,-92,-3,-70,nt,nt
O=C1/C(=C/c2ccncc2)CCC/C1=C\c1ccncc1,1,nt,nt,6,84*,66*,90*
C/C(=N\NC(N)=S)C1C2C3CC4C5CC(C42)C1C53 (stereo not given),37,29,22,-8,57*,11,43*
COC(=O)C1CN(Cc2cn(CCC3OCCO3)nn2)CCS(=O)(=O)N1Cc1ccc(C)cc1 (stereo not given),nt,nt,nt,nt,-4,nt,nt
CC1CNCCN1S(=O)(=O)c1cccc2cnccc12 (stereo not given),12,-9,7,-4,41*!,3,11
O=C(CSc1nc2ccccc2o1)NN=C/C=C\c1ccccc1[N+](=O)[O-],nt,nt,nt,nt,-27,nt,nt
CCCCNC(=O)N1CCC(CCC(=O)N(C)Cc2ccccc2)CC1,-12,6,-12,-11,4,nt,nt
Cc1ccc(C2=CCN(C)C(=O)N2c2ccc(Br)cc2)cc1,nt,nt,nt,nt,7,nt,nt
Fc1c(-c2ccc3ncnc(NCc4cccs4)c3c2)ccc2c1OCO2,nt,nt,nt,nt,-25,nt,nt
C=C1CCC2C(C)(C)CCC[C@]2(C)[C@H]1CC1=C(O)C(=O)C(CO)=CC1=O (stereo not given in full),nt,nt,nt,nt,55*,46*,62*
C[C@@H]1ON(C)[C@H]2C[C@H]3c4[nH]c5c(-c6ccc7c(c6)OCO7)cccc5c4CCN3C(=O)[C@@H]12,nt,nt,nt,-6,-9,nt,nt
O=C(CCc1ccccc1)N[C@H]1C(=O)CCC[C@]12C(=O)N(Cc1ccccc1)c1ccccc12,nt,nt,nt,nt,32,nt,nt
O=C(COC(=O)CCN1C(=O)/C(=C\C=C\c2ccccc2)SC1=S)Nc1cc(F)ccc1F,12,2,16,0,42*,53*,64*
COc1ccc(/C=C2\SC(=N)N(c3nccs3)C2=O)cc1OC,-7,-2,-9,5,-7,nt,nt
COc1ccccc1N1CCN(C(=O)c2sc3nc(-c4ccc(F)cc4)cn3c2C)CC1,2,-30,18,nt,52*,1,30
SMILES,Gli-Sufu antag,697 NFkB inh,Jurkat NFkB inh,GalR3 antag,NR2F2 inh,VP16 Luc counter,NR2F2 inh conf
O=C(Nc1ccc(Cl)c(S(=O)(=O)N2CCOCC2)c1)c1ccc(Cl)nc1,10,-31,31,1,44*,3,16
CSc1ncc(Cl)c(C(=O)Nc2nnc(SC)s2)n1,-2,-6,-7,0,15,nt,nt
C=CCn1c(C)c(/C=C/c2cc[n+](C)cc2)c2ccccc21,45,-3,26,8,56*,7,34
CC(C)Oc1cccc(-c2n[nH]c(=S)n2N=Cc2ccc(OCc3ccccc3)cc2)c1,nt,nt,nt,nt,-9,nt,nt
CCOC(=O)[C@@]12CCCC=C1N(CCc1ccc(Cl)cc1)C(=O)[C@H]2CC(=O)N1CCN(C(=O)c2ccco2)CC1,nt,nt,nt,nt,39*,-8,18
Cc1cccc(-c2cccc(NC(=O)C3CCCN(C(=O)c4csc(C)n4)C3)c2)c1 (stereo not given),4,-47,-10,-9,42*,-35,18
O=C(CCCOc1ccccc1)Nc1ccc(Cl)c(S(=O)(=O)N2CCOCC2)c1,8,-43,7,-5,49*,8,28
COc1ccc(NC(=O)Cn2c(C)cc(=O)c3ccccc32)cc1,46,-19,27,-3,55*,0,26
CC(C)C[C@H]1COc2cc(Br)ccc2S(=O)(=O)N1Cc1cn(Cc2ccc(Br)cc2)nn1,nt,nt,nt,nt,12,nt,nt
Fc1cccc(F)c1Cn1ccc2ccc(-c3ccc4ccn(Cc5c(F)cccc5F)c4c3)cc21,nt,nt,nt,nt,-18,nt,nt
Cc1nc2ccccn2c1-c1ccnn1S(=O)(=O)c1ccc(F)cc1,7,-26,20,6,49*,-2,11
CCCC[C@H]1C2CC(OC(=O)NCCCC(=O)OCC)C(C2)[C@H]2CCCCN21 (stereo not given in full),nt,nt,nt,nt,8,nt,nt
COCCn1c(C)cc(C(=O)COC(=O)c2cccc(O)c2)c1C,43,35,-5,-2,72*,64*,87*
O=C1C=C(c2ccc3c(c2)OCO3)C[C@@H](c2ccc3c(c2)OCO3)C1,-28,-12,-1,-2,-6,nt,nt
O=C(Nc1ccccc1C(F)(F)F)OCCCN1CCC2(CCC(c3ccccc3)CC2)C1=O (stereo not given),nt,nt,nt,nt,26,nt,nt
Cc1ccc(Cn2ccc(NC(=O)c3cc(C4CC4)on3)n2)cc1,-11,-5,-8,-1,39*,-7,-9
COc1ccc(-c2csc(NC(=O)Cc3ccccc3F)n2)cc1OC,36,-27,10,11,49*,-14,2
C=C1C[C@@H]2C[C@@H]2CN(S(=O)(=O)c2ccc(C)cc2)[C@@H]1COCc1ccccc1,nt,nt,nt,-1,40*,-8,6
CC(=O)CC[C@@H]1CC[C@]2(CCCN(C(=O)c3ccc4ccccc4n3)C2)O1,nt,nt,nt,nt,-28,nt,nt
CN(c1ccccc1)S(=O)(=O)c1cccc(NC(=O)CN2CCCc3ccccc32)c1,18,-35,5,-2,39*,8,11
CCC(NC(=O)c1cccc2c1C(=O)N(Cc1cccnc1)C2)c1ccccc1 (stereo not given),nt,nt,nt,nt,10,nt,nt
Cc1cc(N2CCN(C(=O)Oc3ccc(-c4ccccc4)cn3)CC2)c2ccccc2n1,nt,nt,nt,nt,87*,5,38*
Cc1ccc(OCCOc2c(Cl)cc(Cl)cc2Cl)c([N+](=O)[O-])n1,nt,nt,nt,nt,-41,nt,nt
Cn1c(-c2ccccn2)[n+](C)c2ccccc21,3,1,8,-5,15,nt,nt
